# Assay outcomes deposited in PubChem BioAssay by National Center for Advancing Translational Sciences (NCATS).
# Compounds with a hit are over-represented: about 1.3% of the library has one in this group of screens.
# Vaccinia Venus: qHTS for Stage-Specific Inhibitors of Vaccinia Orthopoxvirus: Venus Reporter Primary qHTS. Vaccinia virus Venus reporter expression, fluorescence. Potency, µM (highest dose often 36.5 µM), inactives show at the highest dose activity change, negative = inhibition, usual class: inhibitors. 330,000 compounds, 0.46% hits; calls by dose curve; tested in A549 cells; also: % is scaled to controls: 0 for no effect and ±100 for the full control effect; nearly all actives have a fitted effect of over 30% in size
# AMA1 RON2 block: qHTS for Inhibitors of AMA1-RON; Towards Development of Antimalarial Drug Lead: Primary Screen; AID 720542, 2013; Plasmodium falciparum AMA1 (3D7) - RON2 peptide interaction; Potency, µM (series often up to 58.2 µM), for inactives: at the top dose activity change, negative = inhibition, usual class: inhibitors; AlphaScreen AMA1-biotinylated RON2 peptide binding; 360,000 compounds, 0.2% hits;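 also: 0% = vehicle wells and -100% = peptide control; nearly all actives have a fitted effect of over 45% in size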
#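 AMA1 (3D7) with his tag at 25 nM final met compounds first, then biotinylated RON2 peptide at 25 nM; detection used donor plus acceptor beads, 10 µg/mL apiece, read by AlphaScreen after 30 min at room temperature.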
# AmpC no deterg: qHTS Inhibitors of AmpC Beta-Lactamase (assay without detergent); P00811; AmpC nitrocefin hydrolysis, absorbance 480 nm, 0.0001% Triton; Potency, µM (titrated, usually from 57.1 µM), for inactives: at the top dose activity change, negative = inhibition, usual class: inhibitors; 330,000 compounds, 0.52% hits; AID 485341, 2010;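 also: plate controls were no compound for no effect and no enzyme for full effect; nearly all actives have a fitted effect of over 20% in size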
# Target sequence (P00811 whole entry, looked up): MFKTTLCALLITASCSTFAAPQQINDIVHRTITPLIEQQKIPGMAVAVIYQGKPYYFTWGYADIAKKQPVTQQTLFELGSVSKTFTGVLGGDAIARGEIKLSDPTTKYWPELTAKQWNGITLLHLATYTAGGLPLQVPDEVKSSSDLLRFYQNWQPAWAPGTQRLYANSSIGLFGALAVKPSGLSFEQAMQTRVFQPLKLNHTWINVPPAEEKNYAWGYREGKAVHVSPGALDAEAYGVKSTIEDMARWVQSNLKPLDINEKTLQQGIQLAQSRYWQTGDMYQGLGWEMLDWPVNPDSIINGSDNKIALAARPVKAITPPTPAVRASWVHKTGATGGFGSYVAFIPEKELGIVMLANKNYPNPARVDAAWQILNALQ
#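 20 mM phosphate pH 7.0 + 0.01% (detergent screen) or 0.0001% Triton X-100; 5.3 nM AmpC reagent; cpd preinc 15 min RT; nitrocefin (800 uM stock) to start; A480 q20 s × 4 min; Activity was normalised to no-enzyme and no-compound control wells.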
# AmpC inh detg: qHTS Inhibitors of AmpC Beta-Lactamase (assay with detergent); P00811; AmpC hydrolysis of nitrocefin, absorbance 480 nm, 0.01% Triton; Potency, µM (doses to about 114 µM), for inactives: at the highest dose activity change, negative = inhibition, hits mostly inhibitors; 370,000 compounds, 0.041% hits; AID 485294, 2010;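 also: 0% = no-compound wells and -100% = no-enzyme wells; nearly all actives have a fitted effect of over 25% in size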
#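 AmpC (5.3 nM in the dispensed reagent) in 20 mM phosphate pH 7.0 with 0.01% (detergent screen) or 0.0001% Triton X-100 was preincubated with compounds for 15 min at room temperature. Nitrocefin was then added from an 800 uM solution, and hydrolysis was followed at 480 nm.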
# Vaccinia mCherry: qHTS for Stage-Specific Inhibitors of Vaccinia Orthopoxvirus: mCherry Reporter Primary qHTS; Vaccinia virus mCherry reporter infection, fluorescence; Potency, µM (series often up to 36.5 µM), inactives show at the highest dose activity change, negative = inhibition, usual class: inhibitors; 310,000 compounds, 0.63% hits; calls by dose curve; tested in A549 cells; also: % is scaled to controls: 0 for no effect and ±100 for the full control effect; nearly all actives have a fitted effect of over 35% in size
# SARS PLpro yeast: qHTS of Yeast-based Assay for SARS-CoV PLP | S. cerevisiae expressing SARS-CoV PLpro, growth rescue | Potency, µM (series often up to 32.9 µM), inactives show at the top dose activity, positive = growth rescue, actives largely listed as activators | 330,000 compounds, 0.19% hits; calls by dose curve; also: 0% is about no effect; nearly all actives have a fitted effect of over 55% in size
# Starred values were filed as active, the others as inactive; i = inactive; ? = inconclusive; . = no result given; [ ] = dose if it differs, or a comment. Unless noted, calls follow the shape of the dose curve; as a rule, active = well fitted curve in the direction sought with a large enough effect; inconclusive = small, poorly fitted or top-dose-only effect, or another doubt; inactive = no such curve, though single readings can be large; an effect the other way counts as inactive or inconclusive. Potency is read from the fitted curve at half-maximal effect.
SMILES,Vaccinia Venus,AMA1 RON2 block,AmpC no deterg,AmpC inh detg,Vaccinia mCherry,SARS PLpro yeast
O=C(O)c1ccccc1NC(c1ccccc1)c1ccc2cccnc2c1O (stereo not given),?,-9%,.,.,8.9µM*,.
Cc1cc(C)cc(NC(=O)/C(C#N)=C/c2cn(CC(=O)NCc3ccco3)c3ccccc23)c1,5.6µM*,3%,-16%,-12%,?,8%
COc1cc(O)c(C(CCN2CCN(c3ccccc3)CC2)c2ccc(N(C)C)cc2)c(OC)c1 (stereo not given),-15%,11µM*,63%,0%,?,1%
O=C(/C=C\c1cn(-c2ccccc2)nc1-c1ccccc1)Nc1nccs1,?,11%,11µM*,-14%,?,-18%
NC(CCc1ccccc1)c1csc(NC(=O)NCCc2ccccc2)n1 (stereo not given),-16%,58%,.,.,-12%,.
CC1=NNC(=O)/C1=C\c1cn(-c2ccccc2)nc1-c1ccc(Cl)cc1,8.9µM*,-3%,-36%,-1%,10µM*,-5%
Fc1cccc(/C=N/Nc2nncc3ccccc23)c1,.,-4%,-9%,-15%,.,-7%
Cc1cccc(C)c1N1C(=O)CC(N2CCN(S(=O)(=O)c3ccccc3F)CC2)C1=O (stereo not given),.,-5%,22%,.,.,-9%
COC1=C(Nc2ccc(OC)cc2)C(=O)C(OC)=C(Nc2ccc(OC)cc2)C1=O,1%,-2%,.,.,-10%,.
Nc1ccc(Cc2nc3cc4ccccc4cc3[nH]2)cc1,14%,-8%,-20%,1%,5.6µM*,-1%
Cc1cc(C)c(S(=O)(=O)/N=C2/C=C(SCC(=O)O)C(=O)c3ccccc32)cc1C,10%,-15%,16µM*,1%,-13%,-15%
COc1cccc2nc3c(C(=O)NCCN(C)C)cccc3cc12,4.5µM*,3%,.,.,3.5µM*,.
Cc1ncc2c(c1CNC(=O)c1ccccc1F)CCN(C(=O)c1[nH]c3ccc(Cl)cc3c1C)C2,-3%,.,.,.,1%,.
O=C(Cn1c(=O)oc2cc(S(=O)(=O)N3CCCCCC3)ccc21)NC1CCCCCCC1,-10%,-6%,-24%,?,i,1%
COc1cc2c(cc1NC(=O)C(Cl)Cl)-c1ccc(NC(=O)C(Cl)Cl)cc1C2,10µM*,-4%,.,.,13µM*,.
CCOC(=O)c1c(-c2ccc(C)cc2)csc1NC(=O)/C(C#N)=C/c1ccc(O)c(OC)c1,20%,15%,8.9µM*,-5%,-1%,6%
Cc1cnc(-n2ncc(C(=O)N(C)C3CCOC3)c2C)nc1-c1ccc(F)cc1 (stereo not given),8%,.,.,.,-11%,.
COC(=O)c1cc(C)nc2c1C(=O)C(=O)C=C2N1CCOCC1,4.5µM*,?,-15%,1%,?,11%
O=C(c1ccc2c(c1)OCO2)N(Cc1cc2ccc(F)cc2nc1N1CCC(O)CC1)CC1CCCO1 (stereo not given),38%,.,.,.,12%,.
CCCCn1c(/C=N/Nc2nc3ccccc3[nH]2)nc2ccccc21,11µM*,4%,-41%,2%,?,13%
O=C(N=Nc1c(O)[nH]c2ccccc12)c1cc(NS(=O)(=O)c2cccs2)cc(NS(=O)(=O)c2cccs2)c1,-11%,-17%,16µM*,3%,-3%,-3%
Cc1ccc(Nc2c3c(nc4nc(-c5cccs5)nn24)CCCC3)cc1F,?,.,.,?,11µM*,.
CC(=O)N=C1C=CC(=CN(O)C(C)(C)Cc2ccccc2)C=C1,-3%,-9%,-12%,-9%,-2%,-3%
COc1ccc(OC)c(-c2csc(NC(=O)COC(=O)C3CCC3)n2)c1,.,-21%,-15%,-10%,.,0%
COc1ccc(C(=N/O)/C(=N/O)c2ccc(OC)cc2)cc1,-8%,-2%,-49%,-14%,-7%,0%
SMILES,Vaccinia Venus,AMA1 RON2 block,AmpC no deterg,AmpC inh detg,Vaccinia mCherry,SARS PLpro yeast
COc1ccccc1N(C(C)=O)C1=C(Cl)C(=O)c2ccccc2C1=O,?,13µM*,.,.,?,.
C#CC[N+](C)(C)CCCCCCCCC,?,-2%,15%,?,11µM*,-11%
CCN(CC)S(=O)(=O)c1ccc(-c2nnc(SCC(=O)N3c4ccccc4CC3C)n2CC)cc1 (stereo not given),-11%,-11%[11.6 µM],-10%,-8%,-19%,21%
O=c1cc(-c2ccccc2O)oc2cc(O)ccc12,0%,.,.,.,-2%,.
Cc1ccc(-c2nc3cc(Cl)ccc3o2)cc1NC(=O)COc1ccccc1C,11%,.,.,.,21%,.
Cc1cc(/C=C2\SC(=S)NC2=O)c(C)n1-c1ccc(O)cc1,-2%,46%,11µM*,-3%,?,-5%
CCc1nc2cc(C(=O)N[C@H]3CCCCNC3=O)cc(NC(=O)c3ccccc3OC)c2n1C,-13%,.,.,.,i,.
COc1ccc(O)c(/C=N/NC(=O)CN2CCS(=O)(=O)CC2)c1,-1%,99%,-9%,7%,3.2µM*,-4%
CN(CC(=O)Nc1c(Cl)cccc1Cl)C(=O)c1ccccc1SCC(=O)N1CCCC1,-16%,70%,-4%,1%,i,10%
O=C(N/N=C/c1cn(-c2cccs2)nc1-c1ccccc1)c1ccccc1Br,?,-4%,-36%,?,i,-11%
Cc1cccc(C(=O)Oc2ccc(/C=N/NC(=O)c3ccccc3O)cc2)c1,-9%,6%,-29%,5%,-30%,12%
COc1cc(CNc2ccc(N3CCOCC3)cc2)cc(Br)c1OC,.,?,-2%[2.29 µM],-7%,.,0%
CO[C@H]1[C@H](NC(=O)c2ccsc2)c2ccccc2C12CCN(Cc1cccc3ncccc13)CC2,-4%,.,.,.,-13%,.
O=P(CCCCCCCCCP(=O)(c1ccccc1)c1ccccc1)(c1ccccc1)c1ccccc1,16µM*,-6%,61%,-2%,?,-17%
